# A number with no mark means an inactive call. Records with an inconclusive call do not appear. A call without a number means that no potency is given here. The source made the active and inactive calls. Unless noted, the call rests on the fitted dose curve; in most records, active means well fitted curve in the direction sought with a large enough effect in the repeat runs; inconclusive means weak or mixed curves; inactive means flat fitted curve, though single readings scatter.
# Tested on: not listed separately
# Assay: qHTS assay to test for compound auto fluorescence at 460 nm (blue) in HepG2 cells (AID 720687)
# Details: autofluorescence 405/460 nm, 1 h; series mostly up to 91.3 µM
# Summary of the method: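 Cells (2,000/well in MEM with 10% FBS) attached overnight at 37 C, then were exposed to compound or DMSO for 1 hr at 37 C, 5% CO2. Fluorescence read at Ex/Em 405/460 nm, expressed as triamterene-equivalent signal.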
SMILES,Potency,"fluorescence, % of fluorescent control"
CC(=O)OC(C)(C)C,inactive,–
CC(C)(O)c1ccccc1,inactive,–
C[C@H](O)C(=O)Nc1c(I)c(C(=O)NC(CO)CO)c(I)c(C(=O)NC(CO)CO)c1I,–,-0.0019% [at 18.6 µM]
CSc1ccc(C=O)cc1,inactive,–
NCC[C@H](O)C(=O)N[C@@H]1C[C@H](N)[C@@H](O[C@H]2O[C@H](CN)[C@@H](O)[C@H](O)[C@H]2O)[C@H](O)[C@H]1O[C@H]1O[C@H](CO)[C@@H](O)[C@H](N)[C@H]1O,inactive,–
CCN1CCN(c2cc3c(cc2F)c(=O)c(C(=O)O)cn3C2CC2)CC1,inactive,–
CCCCCCCCCCCCCCC,inactive,–
C/C=C1\C(=O)C[C@H]2[C@@H]3CCC4=CC(=O)CC[C@]4(C)[C@H]3CC[C@]12C,inactive,–
c1cc(CN2CCCCC2)cc(OCCCNc2nc3ccccc3s2)c1,inactive,–
CC(C)(C)N(CCO)CCO,inactive,–
COc1cc(C)cc(O)c1,inactive,–
COc1ccc(NC(C)=O)cc1,inactive,–
CC(=O)c1ccc(C)cc1,inactive,–
COC(C(=O)O)c1ccccc1 (configuration not stated),inactive,–
CCCCC=O,inactive,–
C#CC(O)CCCCC (configuration not stated),inactive,–

SMILES,Potency,"fluorescence, % of fluorescent control"
COc1cc(CCC(C)=O)ccc1O,inactive,–
NC(N)=NS(=O)(=O)c1ccc(N)cc1,–,-0.0417% [at 18.6 µM]
NC(=O)c1ncn([C@@H]2O[C@H](CO)[C@@H](O)[C@H]2O)c1O,inactive,–
NC(=S)Nc1cccc2ccccc12,–,-0.0944% [at 3.72 µM]
CC(=O)NC(Cc1ccccc1)C(=O)O (configuration not stated),inactive,–
CC(C)(O)Cc1ccccc1,inactive,–
Cc1ccccc1Br,inactive,–
CC12CCC(CC1=O)C2(C)C (configuration not stated),inactive,–
C=C(C)C1CC=C(C)C(O)C1 (configuration not stated),inactive,–
CC1CCN(CCCC(=O)c2ccc(F)cc2)CC1,inactive,–
COC(=O)[C@H]1[C@H]2C[C@@H]3c4[nH]c5cc(OC)ccc5c4CCN3C[C@H]2C[C@@H](OC(=O)COc2ccc(OC)cc2)[C@@H]1OC,inactive,–
CC1=CC(=O)CCC1,inactive,–
CCOC(=O)[C@H](CCc1ccccc1)N[C@@H](C)C(=O)N1CCC[C@H]1C(=O)O,inactive,–
CCCCC1CCCCC(=O)O1 (configuration not stated),inactive,–
CC1=CCC2C(C1)C2(C)C (configuration not stated),inactive,–

# Biological target: Glucocorticoid receptor (Homo sapiens) (UniProt P04150)
# Sequence (P04150 whole entry, looked up): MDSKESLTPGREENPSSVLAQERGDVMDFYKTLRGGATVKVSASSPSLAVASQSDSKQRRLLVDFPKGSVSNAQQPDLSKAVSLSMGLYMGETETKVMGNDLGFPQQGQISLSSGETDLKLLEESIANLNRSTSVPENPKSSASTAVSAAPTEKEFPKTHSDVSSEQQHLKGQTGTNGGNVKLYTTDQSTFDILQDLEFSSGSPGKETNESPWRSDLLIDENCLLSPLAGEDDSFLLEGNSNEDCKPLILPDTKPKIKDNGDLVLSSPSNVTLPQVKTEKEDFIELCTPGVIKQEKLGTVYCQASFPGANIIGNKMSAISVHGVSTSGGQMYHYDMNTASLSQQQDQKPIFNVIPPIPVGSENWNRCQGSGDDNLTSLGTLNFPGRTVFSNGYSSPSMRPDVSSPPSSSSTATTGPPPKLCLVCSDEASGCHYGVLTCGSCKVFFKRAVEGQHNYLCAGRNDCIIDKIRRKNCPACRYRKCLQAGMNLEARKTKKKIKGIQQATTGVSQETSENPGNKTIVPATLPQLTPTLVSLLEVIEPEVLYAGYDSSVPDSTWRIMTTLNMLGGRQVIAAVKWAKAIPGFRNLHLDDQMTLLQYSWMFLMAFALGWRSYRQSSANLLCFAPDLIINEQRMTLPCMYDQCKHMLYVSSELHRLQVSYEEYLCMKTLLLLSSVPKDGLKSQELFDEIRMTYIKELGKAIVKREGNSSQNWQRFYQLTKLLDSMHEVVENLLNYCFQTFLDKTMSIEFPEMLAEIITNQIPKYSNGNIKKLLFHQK
# Assay: qHTS assay to identify small molecule agonists of the glucocorticoid receptor (GR) signaling pathway (AID 720691; active means well fitted activation curve with a large enough effect in the signal ratio in the repeat runs, not every such curve was filed as active; the % refers to the signal ratio; further: potency means the concentration at half of the fitted maximal effect)
# Details: GR-bla HeLa, beta-lactamase reporter ratio, 18 h; series mostly up to 62.4 µM
# Summary of the method: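 Measures GR pathway activation through a GRE-beta-lactamase reporter stably integrated in HeLa cells, with 18 h compound treatment at 37 C and fluorescence detection using a FRET substrate.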
SMILES,Potency,activation
CC(C)(O)c1ccccc1,inactive,–
C[C@H](O)C(=O)Nc1c(I)c(C(=O)NC(CO)CO)c(I)c(C(=O)NC(CO)CO)c1I,6.44 µM (active),–
CSc1ccc(C=O)cc1,inactive,–
NCC[C@H](O)C(=O)N[C@@H]1C[C@H](N)[C@@H](O[C@H]2O[C@H](CN)[C@@H](O)[C@H](O)[C@H]2O)[C@H](O)[C@H]1O[C@H]1O[C@H](CO)[C@@H](O)[C@H](N)[C@H]1O,inactive,–
CCN1CCN(c2cc3c(cc2F)c(=O)c(C(=O)O)cn3C2CC2)CC1,inactive,–
CCCCCCCCCCCCCCC,inactive,–
c1cc(CN2CCCCC2)cc(OCCCNc2nc3ccccc3s2)c1,inactive,–
CC(C)(C)N(CCO)CCO,inactive,–
COc1cc(C)cc(O)c1,inactive,–
COc1ccc(NC(C)=O)cc1,inactive,–
CC(=O)c1ccc(C)cc1,inactive,–
COC(C(=O)O)c1ccccc1 (configuration not stated),inactive,–
COc1ccc(COC=O)cc1,inactive,–
CCCCC=O,inactive,–
COc1cc(CCC(C)=O)ccc1O,inactive,–
NC(N)=NS(=O)(=O)c1ccc(N)cc1,inactive,–
NC(=O)c1ncn([C@@H]2O[C@H](CO)[C@@H](O)[C@H]2O)c1O,inactive,–
NC(=S)Nc1cccc2ccccc12,–,-4.91% [at 6.9 µM]
CC(=O)NC(Cc1ccccc1)C(=O)O (configuration not stated),inactive,–
CC(C)(O)Cc1ccccc1,inactive,–
CC12CCC(CC1=O)C2(C)C (configuration not stated),inactive,–
C=C(C)C1CC=C(C)C(O)C1 (configuration not stated),inactive,–
CC1CCN(CCCC(=O)c2ccc(F)cc2)CC1,inactive,–
COC(=O)[C@H]1[C@H]2C[C@@H]3c4[nH]c5cc(OC)ccc5c4CCN3C[C@H]2C[C@@H](OC(=O)COc2ccc(OC)cc2)[C@@H]1OC,inactive,–
CC1=CC(=O)CCC1,inactive,–
CCOC(=O)[C@H](CCc1ccccc1)N[C@@H](C)C(=O)N1CCC[C@H]1C(=O)O,inactive,–
CCCCC1CCCCC(=O)O1 (configuration not stated),inactive,–
CC1=CCC2C(C1)C2(C)C (configuration not stated),inactive,–

# Biological target: Glucocorticoid receptor (Homo sapiens) (UniProt P04150)
# Assay: qHTS assay to identify small molecule antagonists of the glucocorticoid receptor (GR) signaling pathway (AID 720692; active means well fitted inhibition curve with a large enough effect in the signal ratio in the repeat runs, not every such curve was filed as active; the % refers to the signal ratio)
# Details: GR-bla HeLa, beta-lactamase FRET ratio, dexamethasone-stimulated, 18 h; series mostly up to 58.5 µM
# Summary of the method: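 Tox21 10K library screened in concentration-response for blockade of dexamethasone (5 nM final)-induced GRE-bla reporter activity in HeLa cells; 18 h treatment, fluorescence read.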
SMILES,Potency,"activity change, negative = inhibition"
CC(C)(O)c1ccccc1,inactive,–
CSc1ccc(C=O)cc1,inactive,–
NCC[C@H](O)C(=O)N[C@@H]1C[C@H](N)[C@@H](O[C@H]2O[C@H](CN)[C@@H](O)[C@H](O)[C@H]2O)[C@H](O)[C@H]1O[C@H]1O[C@H](CO)[C@@H](O)[C@H](N)[C@H]1O,inactive,–
CCN1CCN(c2cc3c(cc2F)c(=O)c(C(=O)O)cn3C2CC2)CC1,inactive,–
CCCCCCCCCCCCCCC,inactive,–
c1cc(CN2CCCCC2)cc(OCCCNc2nc3ccccc3s2)c1,inactive,–
CC(C)(C)N(CCO)CCO,inactive,–
COc1ccc(NC(C)=O)cc1,inactive,–
COC(C(=O)O)c1ccccc1 (configuration not stated),inactive,–
COc1ccc(COC=O)cc1,inactive,–
CCCCC=O,inactive,–
COc1cc(CCC(C)=O)ccc1O,inactive,–
NC(N)=NS(=O)(=O)c1ccc(N)cc1,inactive,–
NC(=O)c1ncn([C@@H]2O[C@H](CO)[C@@H](O)[C@H]2O)c1O,inactive,–
NC(=S)Nc1cccc2ccccc12,–,-3.43% [at 7.04 µM]
CC(=O)NC(Cc1ccccc1)C(=O)O (configuration not stated),inactive,–
CC(C)(O)Cc1ccccc1,inactive,–
CC12CCC(CC1=O)C2(C)C (configuration not stated),inactive,–
CC1CCN(CCCC(=O)c2ccc(F)cc2)CC1,inactive,–
CC1=CC(=O)CCC1,inactive,–
CCOC(=O)[C@H](CCc1ccccc1)N[C@@H](C)C(=O)N1CCC[C@H]1C(=O)O,inactive,–
CCCCC1CCCCC(=O)O1 (configuration not stated),inactive,–
CC1=CCC2C(C1)C2(C)C (configuration not stated),inactive,–

# From PubChem BioAssay (Tox21)
